This note sets out measurements from PubChem BioAssay (NCATS).

Several values for one entry are separate records, joined by “and”; a condition that tells them apart may be missing. Equal entries are not always repeated. Results filed as inconclusive are left out. Some structures have more than one record in an assay (separate samples or runs), and their calls can disagree. Activity calls are given as the source filed them. The call rests on the fitted dose curve; in most records, active means well fitted curve in the direction sought with a large enough effect; inconclusive means small, poorly fitted or top-dose-only effect, or another doubt; inactive means no such curve, though single readings can be large; an effect the other way counts as inactive or inconclusive.

A short description of test [1]: Viability qHTS for spleen associated tyrosine kinase inhibitor (SYKi) drug resistant MV4-11 cells (AID 1963824). Further: nearly all actives have a fitted effect of over 35% in size. Further: potency means the concentration at half of the fitted maximal effect. Summed up: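 CellTiter-Glo luminescence, read 10 min after reagent addition, reports viability after a 72 hr compound exposure. Cells are an MV4-11 line made resistant to SYK inhibition, seeded at 500 per well onto compound-containing plates.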
Background: Quantitative high-throughput screening tests each substance at several concentrations.

The nature of test [2]: Quantitative highthroughput screen to assess conditional lethalithy of P12 Ichikawa cells grown in Human Plasma-Like Medium with dialyzed fetal bovine serum (HPLM+ds) (AID 1963879). Further: nearly all actives have a fitted effect of over 35% in size. Further: potency means the concentration at half of the fitted maximal effect. On Viability: series mostly up to about 46 µM. Conditions: Potency: viability. Summed up: (§1)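 Each medium arm—HPLM with 10% dialyzed FBS, or RPMI1640 with 5 mM glucose and 10% untreated or dialyzed FBS—was screened against an 11-point, 3-fold compound titration for 48 h at 37 °C, with CellTiter-Glo luminescence as endpoint.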

A short description of test [3]: Cellular viability qHTS for adrenocortical cancer (ACC) cell line SW-13 (AID 1963989). Further: nearly all actives have a fitted effect of over 65% in size. Further: potency means the concentration at half of the fitted maximal effect.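 On activity (max response): cells grown in serum-free medium with ITS supplement; on the % scale 0 is the no-effect control and ±100 the full control effect.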 As to conditions: SW-13 ACC cells viability, CellTiter-Glo, 48 h; activity (max response): stronger effect = lower value. The essentials: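 SW-13 cells in ITS-supplemented serum-free DMEM were plated overnight, then exposed for 48 h at 37C to compound titrations (up to 46 uM final). Viability was read by CellTiter-Glo luminescence; four-parameter logistic fits gave IC50 and efficacy.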

A short description of test [4]: Cellular viability qHTS for adrenocortical cancer (ACC) cell line NCI-H295R (AID 1963990). Further: nearly all actives have a fitted effect of over 60% in size. Further: potency means the concentration at half of the fitted maximal effect. Summed up:
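Luminescent ATP read-out (CellTiter-Glo, 20 min RT) after 48 h drug exposure of NCI-H295R cells; a titration up to 46 uM final. Data normalized to doxorubicin (100% inhibition) and DMSO (0%); 4-parameter fit gives IC50, max response.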

A short description of test [5]: Quantitative highthroughput screen to assess conditional lethalithy of P12 Ichikawa cells grown in RPMI1640 with dialyzed fetal bovine serum (RPMI+ds) (AID 1963880). Further: nearly all actives have a fitted effect of over 35% in size. Further: potency means the concentration at half of the fitted maximal effect.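 On Viability: 100% = DMSO wells and 0% = empty wells on each plate.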 Conditions: Potency: P12-Ichikawa viability. Summed up: as §1
A short description of test [6]: Quantitative highthroughput screen to assess conditional lethalithy of P12 Ichikawa cells grown in RPMI1640 with untreated serum (RPMI+s) (AID 1963881). Further: nearly all actives have a fitted effect of over 35% in size. Further: potency means the concentration at half of the fitted maximal effect.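 On Viability: series mostly up to about 46 µM; 100% = DMSO wells and 0% = empty wells without cells.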 Conditions: Potency: viability. Summed up: as §1
The nature of test [7]: Quantitative highthroughput screen to assess conditional lethalithy of SEM cells grown in Human Plasma-Like Medium with dialyzed fetal bovine serum (HPLM+ds) (AID 1963882). The essentials:
as §1

Test [8] is described as follows: Quantitative highthroughput screen to assess conditional lethalithy of SEM cells grown in RPMI1640 with unreated serum (RPMI+s) (AID 1963883). The essentials: as §1
Test [9] is described as follows: Quantitative highthroughput screen to assess conditional lethalithy of NOMO1 cells grown in Human Plasma-Like Medium with dialyzed fetal bovine serum (HPLM+ds) (AID 1963878). The essentials: as §1

`COc1ccccc1[C@H](c1cccc2ccccc12)[C@@](C)(C#N)C(=O)N1CCC(c2cccc(C(F)(F)F)c2)CC1`: the Potency is 8.33 µM (active) in [1] and 16.6 µM (active) in [2]. The activity (max response) in [3] is -5.9% (inactive). In [4], the Potency result was “inactive”.
On to `Nc1nc(NCCNc2ncc(-n3ccnc3)c(-c3ccc(Cl)cc3Cl)n2)ccc1[N+](=O)[O-]`, for which the Potency in test [1] is 3.72 µM (active). In addition, the Potency entry in test [2], in test [5], in [6], in test [7], in test [8] and in [4] was “inactive” throughout. In addition, the activity (max response) in [3] is -10% (inactive).
`CC(C)C(=O)Nc1ccc([N+](=O)[O-])c(C(F)(F)F)c1`: the Potency is 10.6 µM (active) and 18.6 µM (active) in test [1]; 1.87 µM (active) in test [2]; 3.32 µM (active) in test [5]; 2.09 µM (active) in test [6]. Further, the Potency result in test [7], in test [8] and in [4] was “inactive” in each case. The activity (max response) in test [3] is 15.5% (inactive).
As for `O=C(Nc1nc2cccc(-c3ccc(CN4CCS(=O)(=O)CC4)cc3)n2n1)C1CC1`, the Potency was 2.91 µM (active) and 7.42 µM (active) in [1]; 23.5 µM (active) in [9]; 25.1 µM (active) in test [3]; 28.2 µM (active) in test [4].
Consider `Nc1ccc(S(=O)(=O)NCc2ccccc2)cc1`, for which, in test [1], the Potency entry is “inactive”. Further, the activity (max response) in test [3] is -7% (inactive).
In the same order, the values of `O=C(Nc1cnn2ccc(N3CCC[C@@H]3c3cc(F)ccc3F)nc12)N1CC[C@H](O)C1` are “inactive” and -2.6% (inactive).
Taken in the same sequence, the figures for `CC(Nc1ncnc2nc[nH]c12)c1cc2cccc(Cl)c2c(=O)n1-c1ccccc1` (stereo not given) were 2.59 µM (active) and -2.7% (inactive).
`CC(C(O)c1ccccc1)N(C)CCOC(c1ccccc1)c1ccccc1` (stereo not given): the Potency in test [1] is 8.2 µM (active); in test [3], 20.6 µM (active).
As for `NNc1nnc(NN)c2ccccc12`, in test [1], the Potency result was “inactive”. In addition, the activity (max response) in test [3] was -8.18% (inactive).
Taken in the same sequence, the figures for `C/C=C/C=N/NC(=O)c1ccncc1` were “inactive” and -0.764% (inactive).
Taken in the same sequence, the figures for `CCCC[C@@H](C=O)NC(=O)[C@H](CC(C)C)NC(=O)OCc1ccccc1` were 18.6 µM (active) and -4.14% (inactive).
Taken in the same sequence, the figures for `CCN(CC)CCc1nc(-c2ccccc2)no1` were “inactive” and -1.01% (inactive).
For `COc1ccc(N(C)c2nc(C)nc3ccccc23)cc1`, the Potency was 0.0042 µM (active) in [1] and 0.0112 µM (active) in test [3].
As for `Clc1cccc(C(c2ccc3nc[nH]c3c2)n2ccnc2)c1` (stereo not given), the Potency entry in test [1] was “inactive and 18.6 µM (active)”. The activity (max response) in [3] is 10.9% (inactive) and -12.2% (inactive).
Turning to `CCOC(=O)[C@H]1O[C@@H]1C(=O)N[C@@H](CC(C)C)C(=O)NCCC(C)C`, the Potency in test [1] was 5.9 µM (active). In addition, the activity (max response) in test [3] was -2.38% (inactive).
On to `O=C1NC(=O)C(c2c[nH]c3ccccc23)=C1c1c[nH]c2ccccc12`, for which the Potency was 1.16 µM (active) in test [1] and 25.1 µM (active) in [3].
For the molecule `CN[C@@H]1[C@@H](O)[C@@H](O[C@@H]2[C@@H](O)[C@H](O[C@H]3O[C@H](CN)[C@@H](O)[C@H](O)[C@H]3O)[C@@H](N)C[C@H]2NC(=O)C(O)CN)OC[C@]1(C)O` (stereo not given in full), in test [1], the Potency result is “inactive”. Further, in test [3], the activity (max response) is -3.06% (inactive).
Taken in the same sequence, the figures for `CC[C@H](CC[C@@H](C)[C@H]1CC[C@H]2[C@@H]3CC=C4C[C@@H](O)CC[C@]4(C)[C@H]3CC[C@]12C)C(C)C` were “inactive” and -11% (inactive).
With `O=C(O)[C@@H]1[C@H]2C[C@H]3c4[nH]c5ccccc5c4CCN3C[C@@H]2CC[C@@H]1O`, the Potency in test [1] is 5.96 µM (active). Also, in test [3], the activity (max response) was 3.73% (inactive).
As to `Cc1ccc(N)cc1O`, the Potency in [1] is 9.69 µM (active). Also, the activity (max response) in test [3] was 2.63% (inactive).
With `CO[C@H]1/C=C/O[C@@]2(C)Oc3c(C)c(O)c4c(O)c(c(/C=N/N5CCN(C)CC5)c(O)c4c3C2=O)NC(=O)/C(C)=C\C=C\[C@H](C)[C@H](O)[C@@H](C)[C@@H](O)[C@@H](C)[C@H](OC(C)=O)[C@@H]1C`, the Potency in [1] is 18.6 µM (active). Further, the activity (max response) in [3] was -27.5% (inactive).
Taken in the same sequence, the figures for `C[C@H]1C[C@@H](n2c(Nc3ccc(OC(F)(F)F)cc3)nc3cc(CCC(=O)O)ccc32)CC(C)(C)C1` were 10.5 µM (active) and -13.1% (inactive).
In the same order, the values of `CCN(CC)CCOC(=O)C(Cc1cccc2ccccc12)CC1CCCO1` (stereo not given) are “inactive” and -10.7% (inactive).
For the molecule `NC(=O)c1cccc2c(NC(CN3CCC3)c3ccc(Cl)c(C(F)(F)F)c3)ncnc12` (stereo not given), the results for the Potency in [1] and in [3] were 2.35 µM (active) and 14.1 µM (active), respectively.
On to `N#Cc1c(N)nc(N)nc1N[C@H](c1nc2c(F)ccc(Cl)c2c(=O)n1-c1cccnc1)C1CC1`, for which the Potency in test [1] is 10.5 µM (active). In test [3], the activity (max response) was -22.7% (inactive).
Taken in the same sequence, the figures for `O=C(O)C[C@H]1CCc2c1[nH]c1ccc(OCc3ccc(C4CCCC4)c(C(F)(F)F)c3)cc21` were 7.42 µM (active) and 5.55% (inactive).
In the same order, the values of `CN1CCN(CCCNc2ncc(Cl)c(-c3cc4c(C(=O)NC5CC5)cccc4s3)n2)CC1` are 18.6 µM (active) and 0.565% (inactive).
